Bioassay records: PubChem, Broad Institute
DUX4 inh: DUX4-mediated transcription inhibition; activity change, negative = inhibition, % (no concentration beside the values); 0.8% of 37,000 active; AID 1224904; 293T-iDUX4 ZSCAN4-Gaussia luciferase reporter, 24 h; hits give low values;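 active = mean inhibition of at least 10% in the main channel, exceeding the control channel by a set limit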;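 note: 0% = median of neutral control wells and -100% = median of positive control wells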
Numbers without * were called inactive; ! = not confirmed by another sample. The entries come from a sample that favours hits as a whole.

SMILES	DUX4 inh
COCC#Cc1ccc([C@@H]2[C@@H](CO)N3CCCCN(Cc4cccnc4)C[C@H]23)cc1	9.3
Cc1ccccc1-c1ccc(C2[C@H]3CNC[C@@H]2N3S(=O)(=O)c2ccc(F)cc2)cc1 (some centres not stated)	1.5
N#Cc1ccc(-c2ccc3c(c2)[C@@H]2[C@@H](CCN2C(=O)Cc2ccccc2)[C@H](CO)N3)cc1	-5.4
CCCN1C[C@@H](C)[C@@H](OC)CN(C)C(=O)c2cc(NS(=O)(=O)c3ccccc3)ccc2OC[C@H]1C	6.9
CN1C(=O)c2cc(NC(=O)c3cccs3)ccc2OC[C@H]2O[C@@H](CC(=O)NCCN3CCCCC3)CC[C@H]21	-2.2
CO[C@H]1CC[C@@H]2CCN(C)C(=O)[C@H](C)N(C)C(=O)c3cc(C#N)ccc3OC[C@@H]1O2	-4.1
COc1cccc(S(=O)(=O)N2C[C@@H]3N[C@H](C2)C3c2ccc(-c3ccccc3C)cc2)c1 (some centres not stated)	-35.6*!
C[C@@H]1CN([C@H](C)CO)C(=O)c2c(c3ccccc3n2C)-c2ccccc2CO[C@H]1CN(C)S(=O)(=O)c1cccc(C#N)c1	12.8
CO[C@@H]1CN(C)C(=O)c2cc(NC(=O)c3cccc(F)c3)ccc2OC[C@H](C)N(C)C[C@H]1C	6.1
CCCC(=O)Nc1ccc2c(c1)C(=O)N(C)[C@H]1CC[C@@H](CC(=O)O)O[C@@H]1CO2	2.2
CC(C)C#Cc1ccc([C@@H]2[C@@H](CO)N3CCCCN(C(=O)c4ccc(F)cc4)C[C@H]23)cc1	0.1
Cc1ccccc1-c1ccc(C2[C@H]3CNC[C@@H]2N3Cc2ccccn2)cc1 (some centres not stated)	17.9
CC=Cc1ccc2n(c1=O)C[C@H]1[C@H](CO)[C@@H](C(=O)NCCC)[C@@H]2N1Cc1cccnc1 (mixture of isomers)	0.0
O=C(C1CCCC1)N1CC2(C1)[C@H](c1ccccc1)[C@@H](CO)N2CC1CC1	3.0
O=C(O)[C@@H]1[C@@H](CO)[C@@H]2Cn3c(ccc(-c4ccc(F)cc4)c3=O)[C@@H]2N1C(=O)Nc1ccccc1	3.6
COc1cccc(S(=O)(=O)N2CCCCN3[C@@H](CO)[C@H](c4ccc(-c5cccnc5)cc4)[C@@H]3C2)c1	-3.8
COCC(=O)N1CC[C@H]2[C@H](CO)Nc3ccc(-c4ccc(C#N)cc4)cc3[C@H]21	2.8
C[C@@H]1CN([C@H](C)CO)C(=O)c2c(c3ccccc3n2C)-c2ccccc2CO[C@@H]1CN(C)Cc1ccc(O)cc1	-8.0
CC(=O)N1CC(=O)N2[C@H](CO)[C@H](c3ccc(C#Cc4cccnc4)cc3)[C@@H]2C1	-10.9*
C[C@@H]1CN([C@H](C)CO)C(=O)c2c(c3ccccc3n2C)-c2ccccc2CO[C@@H]1CN(C)Cc1cccc2c1OCCCO2	-6.4
COc1ccc(C#Cc2ccc([C@H]3[C@H]4CN(Cc5ccncc5)CCCCN4[C@H]3CO)cc2)cc1	-55.4*
COCC(=O)N1CC2(C1)[C@H](c1ccccc1)[C@@H](CO)N2Cc1ccccc1OC	-7.9
